Among the data in PubChem BioAssay AID493168 (National Center for Advancing Translational Sciences (NCATS), 2011) are Potency values, retold here.

Structures are written as SMILES. Records with an inconclusive call do not appear. Entries that show only a call come without a potency. Activity calls are given as the source filed them. The call rests on the fitted dose curve; in most records, active means well fitted inhibition curve with a large enough effect; inconclusive means small, poorly fitted or top-dose-only effect, or effect the other way; inactive means flat fitted curve, though single readings scatter.
Potency means the concentration at half of the fitted maximal effect.

Chain of Ubiquitin carboxyl-terminal hydrolase 2 (Homo sapiens) (O75604 whole entry, looked up): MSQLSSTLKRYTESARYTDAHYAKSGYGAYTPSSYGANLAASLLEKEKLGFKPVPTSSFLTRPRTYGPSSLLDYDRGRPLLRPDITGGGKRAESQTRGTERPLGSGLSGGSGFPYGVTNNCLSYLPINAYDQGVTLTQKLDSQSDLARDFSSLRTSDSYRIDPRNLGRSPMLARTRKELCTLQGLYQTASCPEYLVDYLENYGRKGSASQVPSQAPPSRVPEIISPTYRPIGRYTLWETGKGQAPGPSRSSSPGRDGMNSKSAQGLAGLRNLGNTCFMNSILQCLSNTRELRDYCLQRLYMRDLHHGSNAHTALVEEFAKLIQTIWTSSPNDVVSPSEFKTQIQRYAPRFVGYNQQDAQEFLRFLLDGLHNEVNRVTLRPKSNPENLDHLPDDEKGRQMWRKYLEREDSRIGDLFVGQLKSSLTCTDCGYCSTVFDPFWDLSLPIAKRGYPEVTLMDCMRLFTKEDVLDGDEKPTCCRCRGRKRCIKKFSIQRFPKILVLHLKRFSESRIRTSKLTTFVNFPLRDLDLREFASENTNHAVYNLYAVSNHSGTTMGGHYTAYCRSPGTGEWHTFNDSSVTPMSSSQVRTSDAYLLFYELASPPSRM

In the assay the target is Ubiquitin carboxyl-terminal hydrolase 2 (Homo sapiens) (UniProt O75604). The experiment in a line: Confirmation Assay for Inhibitors of Ubiquitin-specific Protease USP2a Using CHOP2 as the Reporter. Further: nearly all actives have a fitted effect of over 55% in size. To be noted: USP2 core, Ub-CHOP2 coupled reporter fluorescence; series mostly up to 38.3 µM. In outline:
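Ub-CHOP2 cleavage coupled to reporter activation was read by fluorescence after 60 min at RT, with 25 nM final Ub-CHOP2 and substrate. Enzyme (10 nM final USP2 core) first sat 30 min with compound; data were normalized to NEM and fitted to concentration-response curves.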
As for `COc1cc(/C=N/NC(=O)c2cc(-c3ccccc3)nc3ccccc23)ccc1O`, the Potency entry is “inactive”.

Regarding `CNc1nc(OCCNC(=O)Nc2ccccc2)nc(N2CCOCC2)n1`, the Potency result was “inactive”.

`Cc1c(O)c(CN2CCCC2)cc2c3c(c(=O)oc12)CCC3`: the Potency entry was “inactive”.

For `O=C(Nc1ccc2c(c1)OCO2)NC1(C(F)(F)F)Oc2ccccc2O1`, the Potency entry is “inactive”.

With `CCOC(=O)C1CCCN(CC(=O)Nc2c(C(=O)OC)[nH]c3ccc(C)cc23)C1` (stereo not given), the Potency result was “inactive”.

Consider `CC(=O)c1c(N2CCCC2)[nH]c(-c2ccccc2)nc1=S`, for which the Potency result is “inactive”.

With `Nc1cc(=O)[nH]c(SCc2cccc(Cl)c2)n1`, the Potency entry was “inactive”.

As to `CCC(=O)Nc1c2c(nn1-c1ccc(F)cc1)CS(=O)C2` (stereo not given), the Potency entry is “inactive”.

As to `CCCC(=O)Nc1ccc(N2CCN(C(=O)c3cc4ccccc4o3)CC2)cc1`, the Potency result is “inactive”.

Turning to `Cc1ccc(C)c(S(=O)(=O)c2c(N)n(/N=C/c3ccco3)c3nc4ccccc4nc23)c1`, the Potency result is “inactive”.

For `Cc1ccc(NC(=O)CSc2nnc(COc3ccc(C#N)cc3)n2-c2ccccc2)cc1C`, the Potency result is “inactive”.

As to `O=C(Nc1cccc(Cl)c1)Nc1nnc(CC2=CCCCC2)s1`, the Potency result is “inactive”.

`CC1=C(C(=O)OC(C)C)C(C)C(C(=O)OC(C)C)=C(C)N1`: the Potency result was “inactive”.

As to `CC(C)c1ccc(NC(=O)C(c2ccc3c(c2)OCO3)N2CCCCC2)cc1` (stereo not given), the Potency entry is “inactive”.

`COc1ccc(NC(=O)CN(Cc2ccccc2)S(C)(=O)=O)cc1`: the Potency result was “inactive”.

`Cc1ccc(C(=O)NCCCc2ccccc2)s1`: the Potency result was “inactive”.

Turning to `CCOc1ccc(-c2ccc(/C=C3/C(=N)N4C(C)=CSC4=NC3=O)o2)c([N+](=O)[O-])c1`, the Potency result is “inactive”.

`CCCOc1ccc(N2C(=O)CC(NCCc3ccc(S(N)(=O)=O)cc3)C2=O)cc1` (stereo not given): the Potency result was “inactive”.

In the case of `CCOC(=O)C1CCN(CC(O)COc2ccc(C(C)(C)C)cc2)CC1` (stereo not given), the Potency result is “inactive”.

Consider `CCCc1nc(SCC(N)=O)[nH]c(=O)c1CC`, for which the Potency entry is “inactive”.

Take `COC(=O)CSc1nc2c(c(-c3ccco3)c1C#N)CCCC2`: the Potency entry was “inactive”.

As for `CC(C)(C)c1cc(Br)ccc1OCC(=O)Nc1ncn[nH]1`, the Potency entry is “inactive”.

As for `CCCCCCCCCCC[N+](C)(C)CC/C=C1/c2ccccc2Sc2ccc(Cl)cc21`, the Potency was 9.27 µM (active).

Take `Cc1cc(C(=O)OCC(=O)c2cccc([N+](=O)[O-])c2)c2cccc(C)c2n1`: the Potency entry is “inactive”.

`Nc1c(C(=O)NCC2CCCO2)sc2nc3c(c(-c4ccco4)c12)CC/C3=C\c1ccco1` (stereo not given): the Potency was 4.14 µM (active).

With `CCCOC(=O)CCCCC1SCC(NC(=O)OC)C1NC(=O)OC` (stereo not given), the Potency entry is “inactive”.

For the molecule `CC12CN3CC(C)(CN(C1)C3c1ccc(Cl)cc1Cl)C2O` (stereo not given), the Potency result is “inactive”.

Turning to `Cc1n[nH]c(C)c1S(=O)(=O)N1CCCC(C(=O)NC2CCCc3ccccc32)C1` (stereo not given), the Potency result was “inactive”.

As for `Cn1c(=O)[nH]c(=O)c2c1nc(NCc1ccccc1)n2CCCc1ccccc1`, the Potency entry is “inactive”.

Turning to `O=C(NC12CC3CC(CC(C3)C1)C2)C1=COCCO1`, the Potency entry was “inactive”.

Turning to `COC(=O)c1cc2sc(Cl)cc2n1Cc1nc(-c2ccccc2)oc1C`, the Potency result is “inactive”.

Take `O=C(NCCN1C(=O)CSC1=O)C1CC(=O)N(c2ccccc2)C1` (stereo not given): the Potency entry is “inactive”.

As to `Cc1ccc(C(=O)C(=S)N2CCOCC2)cc1`, the Potency result was “inactive”.

Consider `CC(=O)c1ccc2c(c1)C1C=CCC1C(C(=O)O)N2` (stereo not given), for which the Potency is 11.7 µM (active).

For the molecule `COc1ccc(S(=O)(=O)N2CCCC2C(=O)NCc2cccs2)cc1` (stereo not given), the Potency result is “inactive”.

For `O=C(CSc1nnnn1-c1ccc(F)cc1)c1ccc(O)c(O)c1`, the Potency result is “inactive”.

As to `Cc1cccn2c(=O)c3cc(C(=O)NCCN4CCOCC4)c(=N)n(CCN4CCOCC4)c3nc12`, the Potency result was “inactive”.

For the molecule `COc1cccc(NC(=O)CSc2nncn2-c2ccccn2)c1`, the Potency result was “inactive”.

Take `CC(C)(C)NC(=O)C(c1ccco1)N(C(=O)c1ccc(CN2CCOCC2)o1)c1ccccc1` (stereo not given): the Potency entry is “inactive”.

For the molecule `CC(C)(C)C1CCC(=NNC(=O)CN(c2ccccc2)S(C)(=O)=O)CC1` (stereo not given), the Potency entry is “inactive”.
